Whole data set: some 11,000 sequences, median “log2 fold change” near 0.00022, cut for the highest 2% near 0.34. This is one part of the list.

This assay concerns the target GST-SBP-SLBP (stem-loop binding protein) (Homo sapiens, UniProt Q14493 1-270). Put plainly: targeted RNA Bind-n-Seq; RBNS binding buffer: 25 mM Tris pH 7.5, 150 mM KCl, 3 mM MgCl2, 0.1% Tween, 0.5 mg/mL BSA, 1 mM DTT; 27 nM protein, 750 pM RNA pool; temperature not stated; high values mean tight binding. Particulars: protein: recombinant; tags: N-terminal GST and SBP (pGEX6P1-SBP); structured_RNA. The essentials:
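Read counts per sequence supply the binding signal, defined as the DEseq fold change on a binary-logarithm scale. These counts came from RNA of a designed, T7-transcribed oligo pool at 750 pM that bound 27 nM of GST-SBP-tagged protein, made in Rosetta(DE3) pLysS E. coli and glutathione-purified, in RBNS binding buffer. The bound RNA was reverse transcribed with a 10-nucleotide barcoded primer, PCR-amplified and sequenced on a MiSeq with 200-cycle paired-end reads, then processed with FLASH and HISAT2 and collapsed by barcode.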
As to “GGUCACGUCUCAAUCAACUCAUACGAGGGGGGGAAAACCCCUUUACCCUCAAAUUCAACAGCUCGCAGUCAAG”, the binding signal stood at 0.598 ± 0.45 log2 fold change. In the case of “GGUCACGUCUCAAUCAACUCAUACGAGGGGGGGAAAACCCCUUUACCCUCAAUAUCAACAGCUCGCAGUCAAG” it was 0.313 ± 0.436 log2 fold change; in that of “GGUCACGUCUCAAUCAACUCAUACGAGGGGGGGAAAACCCCUUUACCCUCAAACUCAACAGCUCGCAGUCAAG”, 0.382 ± 0.399 log2 fold change; in that of “GGUCACGUCUCAAUCAACUCACAAGAGGGGGGGAAAACCCCUUUACCCUCACUCUCAACAGCUCGCAGUCAAG”, 0.304 ± 0.385 log2 fold change. In the case of “GGUCACGUCUCAAUCAACUCAUAAGAGGGGGGGAAAACCCCUUUACCCUCACACUCAACAGCUCGCAGUCAAG” it was 0.455 ± 0.444 log2 fold change; in that of “GGUCACGUCUCAAUCAACUCACAAGAGGGGGGGAAAACCCCUUUACCCUCGUCCUCAACAGCUCGCAGUCAAG”, 0.385 ± 0.429 log2 fold change. Under “GGUCACGUCUCAAUCAACUCGCAAGAGGGGGGGAAAACCCCUUUACCCUCACAAUCAACAGCUCGCAGUCAAG” stands 0.536 ± 0.414 log2 fold change; under “GGUCACGUCUCAAUCAACUCAUCUCCAGGAGUUUCCUCCUGCUUUUUCAACAGCUCGCAGUCAAG”, 0.328 ± 0.198 log2 fold change; under “GGUCACGUCUCAAUCAACUCAAUCUCAGGAGUUUUCUCCUGCUAUUUCAACAGCUCGCAGUCAAG”, 0.339 ± 0.222 log2 fold change. On to “GGUCACGUCUCAAUCAACUCAUCCGCAGGAGUUUCCUCCUGGUAUUUCAACAGCUCGCAGUCAAG”, for which the binding signal is 0.483 ± 0.25 log2 fold change. Under “GGUCACGUCUCAAUCAACUCAGUCCCAGGAGUUUUCUCCUGCUAAUUCAACAGCUCGCAGUCAAG” stands 0.335 ± 0.235 log2 fold change; under “GGUCACGUCUCAAUCAACUCAUCCUCAGGAGUUUCCUCCUGCAAACUCAACAGCUCGCAGUCAAG”, 0.314 ± 0.204 log2 fold change. Under “GGUCACGUCUCAAUCAACUCAAUCCCAGGAGUUUCCUCCUGUUUUUUCAACAGCUCGCAGUCAAG” stands 0.312 ± 0.215 log2 fold change; under “GGUCACGUCUCAAUCAACUCAAUCCCAGGAGUUUGCUCCUGCAUAUUCAACAGCUCGCAGUCAAG”, 0.355 ± 0.208 log2 fold change; under “GGUCACGUCUCAAUCAACUCUUUCUCAGGAGUUUCCUCCUGCAUUUUCAACAGCUCGCAGUCAAG”, 0.312 ± 0.164 log2 fold change. In the case of “GGUCACGUCUCAAUCAACUCAUCCCCAGGAGUUUGCUCCUGCAUUCUCAACAGCUCGCAGUCAAG” it was 0.306 ± 0.225 log2 fold change; in that of “GGUCACGUCUCAAUCAACUCAGUCUCAGGAGUUUCCUCCUGCUAUUUCAACAGCUCGCAGUCAAG”, 0.343 ± 0.24 log2 fold change; in that of “GGUCACGUCUCAAUCAACUCAUCCUCAGGAGUUUGCUCCUGCAUAUUCAACAGCUCGCAGUCAAG”, 0.313 ± 0.205 log2 fold change. For “GGUCACGUCUCAAUCAACUCAGUCCCAGGAGUUUCCUCCUGUAAAUUCAACAGCUCGCAGUCAAG”, the binding signal was found to be 0.371 ± 0.28 log2 fold change. Under “GGUCACGUCUCAAUCAACUCUUAAGAGGGGGGGAAAACCCCUUUACCCUCGCCAUCAACAGCUCGCAGUCAAG” stands 0.455 ± 0.394 log2 fold change; under “GGUCACGUCUCAAUCAACUCUUAAGAGGGGGGGAAAACCCCUUUACCCUCAACGUCAACAGCUCGCAGUCAAG”, 0.385 ± 0.451 log2 fold change; under “GGUCACGUCUCAAUCAACUCUUAAGAGGGGGGGAAAACCCCUUUACCCUCAAAAUCAACAGCUCGCAGUCAAG”, 0.666 ± 0.398 log2 fold change. Under “GGUCACGUCUCAAUCAACUCUUCUCCCAGGGAAAUCCCUGGUAAACUCAACAGCUCGCAGUCAAG” stands 0.359 ± 0.267 log2 fold change; under “GGUCACGUCUCAAUCAACUCAUCGCCCAGGGAAAGCCCUGGUUAAUUCAACAGCUCGCAGUCAAG”, 0.329 ± 0.337 log2 fold change; under “GGUCACGUCUCAAUCAACUCAUCCCCCAGGGAAAUCCCUGGUUAAUUCAACAGCUCGCAGUCAAG”, 0.368 ± 0.293 log2 fold change. As for “GGUCACGUCUCAAUCAACUCAACUCCCAGGGAAACCCCUGGUAAAUUCAACAGCUCGCAGUCAAG”, the binding signal came to 0.307 ± 0.342 log2 fold change. In the case of “GGUCACGUCUCAAUCAACUCUUCUUCCAGGGAAAUCCCUGGUAAUUUCAACAGCUCGCAGUCAAG” it was 0.413 ± 0.238 log2 fold change. Consider “GGUCACGUCUCAAUCAACUCUUCUCCCAGGGAAAUCCCUGGUAUACUCAACAGCUCGCAGUCAAG”, for which the binding signal was determined as 0.329 ± 0.25 log2 fold change. In the case of “GGUCACGUCUCAAUCAACUCAAUCCCCAGGGAAAUCCCUGGUAAAUUCAACAGCUCGCAGUCAAG” it was 0.453 ± 0.315 log2 fold change; in that of “GGUCACGUCUCAAUCAACUCUUCUCCCAGGGAAAGCCCUGGUAAACUCAACAGCUCGCAGUCAAG”, 0.33 ± 0.26 log2 fold change; in that of “GGUCACGUCUCAAUCAACUCUUCUUCCAGGGAAAUCCCUGGCAAACUCAACAGCUCGCAGUCAAG”, 0.309 ± 0.268 log2 fold change. In the case of “GGUCACGUCUCAAUCAACUCAAUCUCCAGGGAAAUCCCUGGUUAAUUCAACAGCUCGCAGUCAAG” it was 0.348 ± 0.266 log2 fold change; in that of “GGUCACGUCUCAAUCAACUCAAUCUCCAGGGAAAUCCCUGGCUAAUUCAACAGCUCGCAGUCAAG”, 0.315 ± 0.249 log2 fold change.

Turning to “GGUCACGUCUCAAUCAACUCUCAAGAGGGGGGGAAAACCCCUUUACCCUCAUUAUCAACAGCUCGCAGUCAAG”, the binding signal came to 0.622 ± 0.45 log2 fold change.

As for “GGUCACGUCUCAAUCAACUCCUCAGAGGGGGGGAAAACCCCUUUACCCUCCUUAUCAACAGCUCGCAGUCAAG”, the binding signal was determined as 0.431 ± 0.416 log2 fold change. In the case of “GGUCACGUCUCAAUCAACUCUAAAGAGGGGGGGAAAACCCCUUUACCCUCAUCAUCAACAGCUCGCAGUCAAG” it was 0.394 ± 0.392 log2 fold change. Under “GGUCACGUCUCAAUCAACUCAUUAGAGGGGGGGAAAACCCCUUUACCCUCAUCAUCAACAGCUCGCAGUCAAG” stands 0.333 ± 0.443 log2 fold change; under “GGUCACGUCUCAAUCAACUCCUCAGAGGGGGGGAAAACCCCUUUACCCUCAUUAUCAACAGCUCGCAGUCAAG”, 0.4 ± 0.421 log2 fold change; under “GGUCACGUCUCAAUCAACUCUAAAGAGGGGGGGAAAACCCCUUUACCCUCCUACUCAACAGCUCGCAGUCAAG”, 0.315 ± 0.441 log2 fold change.

Take “GGUCACGUCUCAAUCAACUCUAUAGAGGGGGGGAAAACCCCUUUACCCUCAUCAUCAACAGCUCGCAGUCAAG”: the binding signal amounted to 0.306 ± 0.416 log2 fold change. In the case of “GGUCACGUCUCAAUCAACUCACUAGAGGGGGGGAAAACCCCUUUACCCUCAUUAUCAACAGCUCGCAGUCAAG” it was 0.408 ± 0.406 log2 fold change; in that of “GGUCACGUCUCAAUCAACUCACUAGAGGGGGGGAAAACCCCUUUACCCUCAUCGUCAACAGCUCGCAGUCAAG”, 0.311 ± 0.421 log2 fold change. In the case of “GGUCACGUCUCAAUCAACUCCACGGAGGGGGGGAAAACCCCUUUACCCUCAAAUUCAACAGCUCGCAGUCAAG” it was 0.543 ± 0.46 log2 fold change; in that of “GGUCACGUCUCAAUCAACUCCUCAGAGGGGGGGAAAACCCCUUUACCCUCCCAUUCAACAGCUCGCAGUCAAG”, 0.356 ± 0.426 log2 fold change. In the case of “GGUCACGUCUCAAUCAACUCUCUAGAGGGGGGGAAAACCCCUUUACCCUCCCAUUCAACAGCUCGCAGUCAAG” it was 0.325 ± 0.44 log2 fold change; in that of “GGUCACGUCUCAAUCAACUCCCCAGAGGGGGGGAAAACCCCUUUACCCUCAAAUUCAACAGCUCGCAGUCAAG”, 0.402 ± 0.428 log2 fold change.

For the origin of these results see paper PMC5892938, “SARNAclust: Semi-automatic detection of RNA protein binding motifs from immunoprecipitation data”.
